The list is not random: actives were taken first. Their share in the collection is about 22%.
CYP2C9 activ – increases human cytochrome P450 2C9 activity; recombinant CYP2C9, luciferin-H conversion, luminescence; hits give high values; factor 1 = untreated enzyme, 0 = blocked; activation factor at 5 µM; 96,000 compounds, 1.4% hits; AID 1024;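 active = activation factor of 2 or more for CYP2C9 at a 5 µM dose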;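 also: 0 = sulfaphenazole-blocked wells and 1 = vehicle-only wells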
Target sequence (P11712 whole entry, looked up): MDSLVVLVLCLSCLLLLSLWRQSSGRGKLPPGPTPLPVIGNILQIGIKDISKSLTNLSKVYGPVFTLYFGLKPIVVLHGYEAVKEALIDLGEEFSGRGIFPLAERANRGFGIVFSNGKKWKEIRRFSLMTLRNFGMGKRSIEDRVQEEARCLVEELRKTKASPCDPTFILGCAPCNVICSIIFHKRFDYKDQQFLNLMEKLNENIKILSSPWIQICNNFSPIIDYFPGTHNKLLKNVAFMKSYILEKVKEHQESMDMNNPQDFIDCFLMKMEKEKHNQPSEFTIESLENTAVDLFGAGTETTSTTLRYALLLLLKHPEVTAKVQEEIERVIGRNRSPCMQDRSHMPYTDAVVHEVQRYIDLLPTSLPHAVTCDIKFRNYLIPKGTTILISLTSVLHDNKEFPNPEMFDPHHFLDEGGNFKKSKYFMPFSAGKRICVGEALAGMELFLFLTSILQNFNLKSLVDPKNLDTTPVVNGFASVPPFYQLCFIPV
CYP2C19 inhib – human CYP2C19 inhibition | P33261 | CYP2C19 Supersomes, luciferin-H EGE luminescence, 30 min | inhibition, % at 5 µM | 96,000 compounds, 21% hits | AID 778;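 active = CYP2C19 inhibition above a set limit at 5 µM in the primary screen, cut at about 50% in these data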;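 also: plate controls were negative control wells for no effect and 2.5 mM tranylcypromine positive control for full effect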
Measles CPE – protection of cells from measles virus; Measles virus-infected cells, CPE protection, absorbance; protection (pct of control), % at 4 µM; 140,000 compounds, 1.5% hits; AID 841; in the data active = protection mostly above about 24%, no sharp cut-off; inactive = mostly below about 26%
CYP2C19 activ – cytochrome P450 2C19 (human) activation. recombinant CYP2C19, luciferin-H EGE luminescence; hits give high values; 0 = fully inhibited enzyme, 1 = untreated enzyme. P33261. 96,000 tested, under 10 active. activation factor at 5 µM;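 active = activation factor of at least 2 at 5 µM in the primary screen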;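 also: 0 = wells with 2.5 mM tranylcypromine and 1 = vehicle-only wells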
CYP2C9 inh – inhibitors of human CYP2C9. CYP2C9 Supersomes, luciferin-H conversion, luminescence. inhibition, % at 5 µM. 96,000 compounds, 20% hits;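 active = blocking of liver enzyme CYP2C9 beyond about 50% at 5 µM, limit read from the data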
The depositor's hits bear a star; . = not tested or not shown.

SMILES	CYP2C9 activ	CYP2C19 inhib	Measles CPE	CYP2C19 activ	CYP2C9 inh
CCOC(=O)c1nc2ccccc2c(=O)n1-c1ccc(C)cc1	0.4	46	7	0.5	55*
Clc1ccc(N2CCN(Cc3ccccc3Cl)CC2)cc1	1.2	41	18	0.6	-19
CCCCOCCCn1c(N)c(C(=O)OCCOC)c2nc3ccccc3nc21	0.5	38	7	0.6	52*
C[N+]1(CC(COCc2ccccc2)OC(=O)Cc2ccccc2)CCOCC1 (stereo not drawn)	.	.	15	.	.
CCC(=NCc1cc(OC)cc(OC)c1)c1c(O)n(C)c(=O)n(C)c1=O	0.2	29	11	0.7	81*
Nc1ccc(N2CCN(Cc3ccccc3Cl)CC2)c(Cl)c1	0.1	97*	7	0	86*
CC(NCc1ccc(Cl)c(Cl)c1)C(O)c1ccccc1 (stereo not drawn)	0.6	100*	32	0	42
O=C(CNC(=O)OCc1ccccc1)NCC(=O)Nc1ccc(Br)cc1C(=O)c1ccccc1	.	.	17	.	.
Cc1cccnc1NC1=NCC(C)S1 (stereo not drawn)	1.1	0	3	1	-10
Cn1c(=O)cc(OCC(=O)N2CCN(C3CCCCC3)CC2)c2ccccc21	1.2	9	8	0.9	-21
COc1ccc2c(c1)c(C(=O)O)c(C)n2C(C)C	.	.	21	.	.
C/C(=N\NC(=S)Nc1ccccc1)c1c(O)n(C)c(=O)n(C)c1=O	.	.	14	.	.
CCC(=NCCc1c[nH]c2ccccc12)c1c(O)n(-c2ccc(C)cc2)c(=O)[nH]c1=O	.	.	4	.	.
COC(=NC1CCCCC1)C(O)c1c[nH]c2ccccc12 (stereo not drawn)	1.7	45	19	0.5	-74
CCCC(C)n1[nH]c(=O)c2c1NC(=O)CSC2c1ccc(OC)cc1 (stereo not drawn)	1.2	6	9	0.9	-22
Clc1cccc(Cl)c1CN1CCN(c2ccccc2)CC1	0.6	95*	8	0	38
CCCCOP(=O)(OCCCC)/C(C#N)=C(/C)O	0.8	-1	5	1	19
COc1ccccc1CN1CCCCC1c1cccnc1 (stereo not drawn)	1.1	50*	1	0.5	-9
O=c1[nH]c(=S)n(Cc2ccc(F)cc2)c(O)c1C=NCC1CCCO1 (stereo not drawn)	0.8	13	6	0.9	17
CCOC(=O)C1=C(NC(=S)NC(=O)c2ccccc2)c2ccccc2CC12CCCC2	.	.	62*	.	.
CC(O)(CS(=O)(=O)c1cccc(C(F)(F)F)c1)C(=O)Nc1cccc(C(F)(F)F)c1 (stereo not drawn)	1.9	51*	7	0.5	-90
COc1cc2c(cc1OC)C(C(=O)NCCC(C)C)C1CCCCN1C2=O (stereo not drawn)	.	.	5	.	.
Cc1c2cnn(CC(=O)N3CCC4(CC3)OCCO4)c(=O)c2c(C)n1Cc1ccccc1F	0.6	24	10	0.8	42
Cn1cc(C(=O)N2CCC3(CC2)OCCO3)c2c3ccccc3n(C)c2c1=O	0.9	10	7	0.9	8
CCC(C#N)(CC)P(=S)(c1ccccc1)c1ccccc1	.	.	5	.	.
SMILES	CYP2C9 activ	CYP2C19 inhib	Measles CPE	CYP2C19 activ	CYP2C9 inh
Cc1nc2sccc2c(=O)n1-c1ccccc1Cl	0.9	63*	0	0.4	10
CC(C)CCOC(=O)c1c(N)n(CC2CCCO2)c2nc3ccccc3nc12 (stereo not drawn)	0.9	-9	16	1.1	11
CCN(CC)CCCNC(=O)c1c(O)c2ccccc2n(Cc2ccccc2)c1=O	1.1	14	77*	0.9	-6
COc1ccc(OC)c2c1CCC1NCCOC21 (stereo not drawn)	.	.	5	.	.
Cc1cc(/C=C2\C(=O)NC(=O)N(c3cccc(Br)c3)C2=O)c(C)n1C	.	.	39*	.	.
O=C(Cn1cnc2sc3c(c2c1=O)CCCC3)NCCC(=O)N1CCC2(CC1)OCCO2	.	.	17	.	.
CC12CCC3C(CCC4C/C(=N/O)CCC43C)C1CCC2O (stereo not drawn)	.	.	41*	.	.
Fc1ccccc1CCNCc1cccc(Cl)c1Cl	0.7	86*	10	0.1	29
CC(=O)c1ccc(OC(NC(=O)c2ccco2)C(Cl)(Cl)Cl)cc1 (stereo not drawn)	0.9	14	6	0.9	9
COc1cc(C2NCc3ccccc3-n3cccc32)ccc1O (stereo not drawn)	0.3	73*	10	0.3	66*
